# Screens from PubChem.
# An excerpt weighted towards active compounds, which were near 27% of everything screened.
# CYP2C9 inh – blocks human cytochrome P450 2C9; P11712; CYP2C9 Supersomes, luciferin-H conversion, luminescence; inhibition, % at 5 µM; hit rate 20% among 96,000;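 active = blocking of liver enzyme CYP2C9 beyond about 50% at 5 µM, limit read from the data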
# Cav32 inh – blocks human Cav3.2 T-type calcium channel | O95180 | Cav3.2-expressing cells, Fluo-4 calcium fluorescence FDSS; active compounds read low | hit rate 4% among 100,000 | AID 449739 | B-score at 10 µM;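 active = single-dose well whose peak fluorescence ratio is a statistical outlier from its plate by either plate-standardised score or position-corrected B-score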
# CYP2C19 act – activators of human cytochrome P450 2C19; P33261; recombinant CYP2C19, luciferin-H EGE luminescence; active compounds read high; 0 = fully inhibited enzyme, 1 = untreated enzyme; activation factor at 5 µM; 96,000 tested, under 10 active; AID 1025;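 active = activation factor of at least 2 at 5 µM in the primary screen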;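 also: 0 = wells with 2.5 mM tranylcypromine and 1 = vehicle-only wells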
# CYP2C9 act – increases human cytochrome P450 2C9 activity; P11712; hit rate 1.4% among 96,000; AID 1024; recombinant CYP2C9, luciferin-H conversion, luminescence; active compounds read high; factor 1 = untreated enzyme, 0 = blocked; activation factor at 5 µM;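 active = activation factor of 2 or more for CYP2C9 at a 5 µM dose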;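 also: 0 = sulfaphenazole-blocked wells and 1 = vehicle-only wells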
# CYP2C19 inh – human CYP2C19 inhibition | CYP2C19 Supersomes, luciferin-H EGE luminescence, 30 min | inhibition, % at 5 µM | hit rate 21% among 96,000;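 active = CYP2C19 inhibition above a set limit at 5 µM in the primary screen, cut at about 50% in these data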;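 also: plate controls were negative control wells for no effect and 2.5 mM tranylcypromine positive control for full effect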
# * hit, by the source's call; / = no result given.
SMILES,CYP2C9 inh,Cav32 inh,CYP2C19 act,CYP2C9 act,CYP2C19 inh
CCN(C(=O)Cc1cccs1)c1nnc(-c2cccnc2)s1,50*,0.77,0.5,0.5,48
COc1ccc(C2=NOC(Cn3c(Cc4ccc(Cl)cc4)nc4c3c(=O)n(C)c(=O)n4C)C2)cc1 (stereo not drawn),82*,-0.73,0.3,0.2,74*
COC(=O)c1nn(-c2ccc(Cl)cc2)c(=O)cc1Sc1ccccn1,4,0.2,0.9,1,11
CCOC(=O)C1=NN(c2cccc(C)c2)C2(S1)SC(C(C)=O)=C(C)N2c1ccccc1 (stereo not drawn),80*,-3.5*,0.5,0.2,47
Cc1ccc(NC(=O)CSCC(=O)N2c3ccccc3CCc3ccccc32)cc1,63*,-4.9*,0.5,0.4,54*
CCCCc1nc2ccccc2c(=O)n1NC(=O)c1c(O)c2cccc3c2n(c1=O)CCC3,53*,/,0.9,0.5,8
CN1C(=S)SC(/[N+]([O-])=C\c2ccco2)C1(C)C (stereo not drawn),-9,0.44,1,1.1,0
O=c1[nH]c(CN2CCN(Cc3ccc4c(c3)OCO4)CC2)nc2sc3c(c12)CCC3,-22,/,0.9,1.2,10
COC(=O)c1ccc(CN2C(=O)c3ccccc3S2(=O)=O)cc1,60*,-1.3,0.2,0.4,84*
Fc1ccc(C(c2nnnn2Cc2cccs2)N2CCN(C3CCCC3)CC2)cc1 (stereo not drawn),-11,-0.46,0.2,1.1,80*
O=C(Nc1ccc(Nc2ccccc2)cc1)C1CC1,50*,-1.7,0.4,0.5,59*
COc1cccc(CNC(=O)C(=O)NCC2CCCO2)c1 (stereo not drawn),/,2.1,/,/,/
O=C1CC(N2CCN(c3cccc(C(F)(F)F)c3)CC2)C(=O)N1c1ccccc1 (stereo not drawn),18,-0.3,1.1,0.8,-8
C(=N\n1cnnc1)/c1cn(-c2cccs2)nc1-c1ccccc1,70*,1.5,0.2,0.3,81*
CCOC(=O)C1=C(C)NC2=C(C(=O)CC(C)(C)C2)C1c1coc2ccccc2c1=O (stereo not drawn),/,0.3,/,/,/
COc1ccccc1CN=C1NC(=O)C(CC(=O)Nc2ccc(OC)c(OC)c2)S1 (stereo not drawn),-16,0.37,1.2,1.2,-16
COc1ccc2c(c1)CCc1cc(C(=O)N3CCN(c4ccc(N5CCOCC5)nn4)CC3)sc1-2,3,/,1,1,-1
NS(=O)(=O)c1ccc(N2N=C(c3ccccc3)CC2c2ccc(F)cc2)cc1 (stereo not drawn),90*,-0.85,0.7,0.1,31
Cc1nc2ccccc2c2oc(C(=O)NCC3COc4ccccc4O3)cc12 (stereo not drawn),36,-5.3*,0.9,0.6,5
C#Cc1ccc([C@@H]2C=C(C(=O)N3CCOCC3)O[C@H](OCc3ccc(CO)cc3)C2)cc1,/,-0.18,/,/,/
COc1ccc(NC(=O)N2CCCC(c3nc(-c4ccc(C(C)C)cc4)no3)C2)cc1 (stereo not drawn),67*,-1.3,0.6,0.3,36
CCOC(=O)c1c(C)c(C(=O)NCc2cccnc2)c(C)n1C,32,-0.62,0.7,0.7,29
O=c1c2ccccc2oc2nc(-c3ccco3)n(Cc3ccccc3)c(=O)c12,5,0.45,0.9,1,7
Cc1onc(-c2ccccc2Cl)c1C(=O)OCC(=O)c1ccc2c(c1)OCCO2,47,/,0.4,0.5,55*
CCc1ccccc1NC(=O)Cn1nc(C(F)(F)F)c2c1CCC2,/,-3.8,/,/,/
SMILES,CYP2C9 inh,Cav32 inh,CYP2C19 act,CYP2C9 act,CYP2C19 inh
CC(C)(C)C(=O)Nc1c2c(nc3c1CCC3)CCCC2,1,-0.15,1,1,1
Cc1ccc(SCCNC(=O)c2ccc(C)c(S(=O)(=O)Nc3cccc(C)c3)c2)cc1,71*,-4.6*,0.4,0.3,62*
O=C(Nc1cccc(F)c1)c1ccc(Br)o1,/,0.61,/,/,/
Cc1ccc(N/C(CSC(N)=O)=N\S(=O)(=O)c2ccc(C)cc2)cc1,-88,-0.76,0.8,1.9,17
COc1cccc(C2CC(C(F)(F)F)n3ncc(C(=O)NCc4ccco4)c3N2)c1 (stereo not drawn),83*,-0.88,0.3,0.2,67*
O=S(=O)(Nc1ccc(Cc2ccncc2)cc1)c1cccs1,99*,-0.008,0,0,100*
CCn1c(=O)cc(SCC(=O)Nc2ccc(OC)c(OC)c2)c2ccccc21,-102,0.56,0.4,2*,60*
CN1CCN(S(=O)(=O)c2ccc(NC(=O)C(C)(C)C)cc2)CC1,1,-5.7*,1.1,1,-9
O=C(CN1CCC(NC(=O)c2cccc(F)c2)CC1)NCc1ccccc1F,1,/,0.9,1,8
CCCCc1nc2sc3c(c2c(=O)[nH]1)CCC3,4,0.22,0.8,1,17
